Measurements: PubChem BioAssay (NCI)
About 79,000 compounds went through this panel and 15% of them were active in at least one assay; those are over-represented in the sample as a whole. Active and inactive are the calls of the source. No stated cut-off is given here; in the data, active means growth inhibition above about 70%; inactive means the rest.

Legend:
[1] = NCI Yeast Anticancer Drug Screen. Data for the rad52 strain (AID 147);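 further: 0% = growth of vehicle-treated control cultures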; settings: S. cerevisiae rad52 mutant growth inhibition, hits give high values
How it was run: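 Measured: yeast growth inhibition. System: strain with a defined DNA damage repair alteration. Reference: vehicle-treated control cultures.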

[2] = NCI Yeast Anticancer Drug Screen. Data for the wt1 strain (AID 149);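 further: 0% = growth of vehicle-treated wt1 cultures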; settings: S. cerevisiae wt1 strain (SPY 50644) growth inhibition, hits give high values
How it was run: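 Measured: growth of wt1 yeast under compound versus vehicle treatment, reported as inhibition.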

[3] = NCI Yeast Anticancer Drug Screen. Data for the rad50EPP+ strain (AID 151);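 further: 0% = growth of vehicle-treated control cultures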; settings: S. cerevisiae rad50 mutant strain, hits give high values
How it was run: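 One strain with a rad50 alteration (rad50EPP+) was compound-treated, its growth then compared to that of vehicle controls.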

[4] = NCI Yeast Anticancer Drug Screen. Data for the mgt1 strain (AID 153); settings: S. cerevisiae mgt1 mutant growth inhibition, hits give high values
How it was run: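 After exposure of the mgt1 yeast mutant to compound, growth was measured and reported as inhibition compared with vehicle controls.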

[5] = NCI Yeast Anticancer Drug Screen. Data for the rad50 strain (AID 155);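 further: 0% = growth of vehicle-only cultures of the same strain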; settings: S. cerevisiae rad50 strain growth inhibition, hits give high values
How it was run: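 Growth of the mutant yeast was measured after compound exposure and referenced to vehicle-treated cultures.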

[6] = NCI Yeast Anticancer Drug Screen. Data for the mec2-1 strain (AID 157); settings: S. cerevisiae mec2-1 strain, hits give high values
How it was run: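 Test agents were screened against the mec2-1 yeast strain, with defined DNA repair or cell cycle alteration. Growth was scored as inhibition against vehicle-only controls.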

[7] = NCI Yeast Anticancer Drug Screen. Data for the rad14 strain (AID 159);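 further: 0% = growth of vehicle-treated control cultures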; settings: S. cerevisiae rad14 strain growth inhibition, hits give high values
How it was run: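 Here, inhibition of yeast growth was measured after compound exposure, using a strain with a genetic defect in DNA damage repair and vehicle-treated cultures as the reference.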

[8] = NCI Yeast Anticancer Drug Screen. Data for the sgs1 mgt1 strain (AID 161);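 further: 0% = growth of cultures given vehicle only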; settings: S. cerevisiae sgs1 mgt1 strain, hits give high values
How it was run: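 Read-out: growth inhibition vs vehicle controls. Cells: mutant yeast strain deficient in DNA damage repair.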

[9] = NCI Yeast Anticancer Drug Screen. Data for the CLN2oe strain (AID 163);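 further: 0% = growth of vehicle-only control cultures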; settings: S. cerevisiae CLN2oe strain, hits give high values
How it was run: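 Here, growth inhibition in a cell-cycle-altered yeast strain after compound exposure was quantified against vehicle control growth.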

[10] = NCI Yeast Anticancer Drug Screen. Data for the cln2 rad14 strain (AID 165);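 further: 0% = growth equal to vehicle treated cultures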; settings: S. cerevisiae cln2 rad14 strain, hits give high values
How it was run: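 Growth of compound-exposed yeast (cln2 rad14 genotype) measured and expressed as inhibition relative to vehicle.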

[11] = NCI Yeast Anticancer Drug Screen. Data for the bub3 strain (AID 167); settings: S. cerevisiae bub3 mutant strain, hits give high values
How it was run: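 Whole-cell yeast assay. The mutant strain was incubated with compounds, and growth inhibition was determined by comparison with vehicle-treated cells.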

[12] = NCI Yeast Anticancer Drug Screen. Data for the wt2 strain (AID 169);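 further: 0% = growth of vehicle-treated yeast cultures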; settings: S. cerevisiae wt2 strain growth inhibition, hits give high values
How it was run: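 Genetically defined yeast strains from a DNA-repair/cell-cycle panel were used. Compound-exposed yeast growth was measured, and the inhibition was calculated relative to vehicle treatment.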

[13] = NCI Yeast Anticancer Drug Screen. Data for the mlh1 strain (AID 171);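 further: 0% = growth of vehicle-treated control cultures of the same strain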; settings: S. cerevisiae mlh1 strain growth inhibition, hits give high values
How it was run: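 Here the genetically defined yeast mutant is grown with each compound, and the extent to which its growth falls below that of vehicle-exposed cells is reported.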

[14] = NCI Yeast Anticancer Drug Screen. Data for the sgs1 strain (AID 173);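 further: 0% = growth of vehicle-only control cultures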; settings: S. cerevisiae sgs1 mutant, hits give high values
How it was run: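 Relative growth inhibition, referenced to vehicle, was determined in a yeast strain with a defined alteration affecting DNA damage repair or cell cycle control after compound exposure.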

[15] = NCI Yeast Anticancer Drug Screen. Data for the mlh1 rad18 strain (AID 175); settings: S. cerevisiae mlh1 rad18 strain growth inhibition, hits give high values
How it was run: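 In this whole-cell yeast screen, a strain with altered DNA damage repair is challenged with compound, and its growth is measured against matched vehicle-treated controls.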

[16] = NCI Yeast Anticancer Drug Screen. Data for the rad18 strain (AID 177); settings: S. cerevisiae rad18 mutant growth inhibition, hits give high values
How it was run: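 Screen uses a yeast strain with a defined lesion in DNA damage repair; compound effect is read as loss of growth compared to untreated vehicle cultures.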

[17] = at 5.0 µM (retest, dose inferred, filed as 0.5)
[18] = at 50.0 µM (retest, dose inferred, filed as 5.0)

Measured: growth inhibition

Clc1ccc(/C(=C\c2ccccc2)Cn2ccnc2)cc1
inactive: [1]; at 1.2 µM 18% | [1]; at 3.7 µM 34% | [1]; at 11.0 µM 53% | [2]; at 1.2 µM 9% | [2]; at 3.7 µM 12% | [2]; at 11.0 µM 28% | [2]; at 33.0 µM 20% | [2]; at 100.0 µM 39% | [3]; at 1.2 µM 26% | [3]; at 3.7 µM 54% | [4]; at 1.2 µM 14% | [4]; at 3.7 µM 22% | [4]; at 11.0 µM 60% | [5]; at 1.2 µM 22% | [5]; at 3.7 µM 34% | [5]; [17] 52% | [5]; at 11.0 µM 54% | [6]; at 1.2 µM 11% | [6]; at 3.7 µM 21% | [6]; [17] -14% | [6]; at 11.0 µM 37% | [6]; at 33.0 µM 54% | [6]; at 100.0 µM 67% | [7]; at 1.2 µM 38% | [7]; at 3.7 µM 51% | [7]; at 11.0 µM 68% | [8]; [17] 30% | [9]; at 1.2 µM 11% | [9]; at 3.7 µM 21% | [9]; at 11.0 µM 48% | [10]; [17] 26% | [11]; at 1.2 µM 10% | [11]; at 3.7 µM 32% | [11]; [17] 51% | [11]; at 11.0 µM 44% | [12]; at 1.2 µM 20% | [12]; at 3.7 µM 29% | [12]; at 11.0 µM 46% | [12]; at 33.0 µM 54% | [13]; at 1.2 µM 5% | [13]; at 3.7 µM 19% | [13]; at 11.0 µM 39% | [13]; at 33.0 µM 51% | [14]; at 1.2 µM 44% | [14]; at 3.7 µM 54% | [14]; at 11.0 µM 69% | [15]; [17] 42% | [16]; at 1.2 µM 46% | [16]; at 3.7 µM 64%
active: [1]; at 33.0 µM 86% | [1]; at 100.0 µM 76% | [3]; at 11.0 µM 92% | [3]; at 33.0 µM 95% | [3]; at 100.0 µM 96% | [4]; at 33.0 µM 71% | [4]; at 100.0 µM 87% | [5]; at 33.0 µM 84% | [5]; [18] 92% | [5]; at 50.0 µM 79% | [5]; at 100.0 µM 85% | [6]; [18] 88% | [6]; at 50.0 µM 82.3% | [7]; at 33.0 µM 81% | [7]; at 100.0 µM 80% | [8]; [18] 95% | [8]; at 50.0 µM 79.7% | [9]; at 33.0 µM 75% | [9]; at 100.0 µM 74% | [10]; [18] 92% | [10]; at 50.0 µM 73.2% | [11]; at 33.0 µM 72% | [11]; [18] 97% | [11]; at 50.0 µM 88.2% | [11]; at 100.0 µM 89% | [12]; at 100.0 µM 77% | [13]; at 100.0 µM 74% | [14]; at 33.0 µM 90% | [14]; at 100.0 µM 83% | [15]; [18] 94% | [15]; at 50.0 µM 78.6% | [16]; at 11.0 µM 81% | [16]; at 33.0 µM 93% | [16]; at 100.0 µM 92%
